Experimental data reported in PubChem BioAssay (NCATS).
Inconclusive results are not listed. Activity calls are given as the source filed them. Calls come from the whole dose curve; as a rule, active = well fitted inhibition curve with a large enough effect; inconclusive = small, poorly fitted or top-dose-only effect; inactive = flat fitted curve, though single readings scatter.

Legend:
Test in all cases: Cytotoxic Profiling of Annotated Libraries Using Quantitative High-Throughput Screening (AID 1296008); note: nearly all actives have a fitted effect of over 60% in size
Details in all cases: Five cell lines viability, CellTiter-Glo ATP luminescence, 48-72 h; max response: stronger effect = lower value
CRL-7250 = normal cell line; tested on: CRL-7250
In short: (§1)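 Compounds were pin-transferred onto cells and incubated 48 or 72 hr at 37 degree Celsius, 95% humidity. CellTiter-Glo was added, plates sat 10 min at room temperature, then ATP-coupled luminescence was imaged as the viability read-out.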

HEK293 = tested on: HEK293
In short: as §1

HaCat = tested on: HaCat
In short: as §1

KB-3-1 = tested on: KB-3-1
In short: as §1

NIH3T3 = tested on: NIH3T3
In short: as §1

Measured: max response
% is set by controls: 0 for no effect and ±100 for the full control effect.

CCOC(=O)CSc1nc2c(sc3ccccc32)c(=O)n1CCCN1CCCC1
inactive: CRL-7250 | HEK293 -12.6% | HaCat | KB-3-1 | NIH3T3

CC(=O)OCC1OC(O[C@H]2CC[C@@]3(C)C(CC[C@]4(C)C3CC=C3[C@@H]5CC(C)(C)CC[C@]5(C(=O)O)CC[C@]34C)[C@]2(C)CO)C(O)C(O)C1OC1OC(C)C(O)C(OC2OCC(O)C(O)C2O)C1O (stereo not given in full)
inactive: CRL-7250 | HEK293 -5.43% | HaCat | KB-3-1 | NIH3T3

COC(=O)C1=CO[C@@H](O[C@@H]2O[C@H](CO)[C@@H](O)[C@H](O)[C@H]2O)[C@H]2[C@@H]1[C@H](O)[C@H](O)[C@]2(C)O
inactive: CRL-7250 -3.33% | HEK293 1.23% | HaCat | KB-3-1 1.73% | NIH3T3 2.04%

O=C(/C=C/C=C/c1ccc2c(c1)OCO2)N1CCCCC1
inactive: CRL-7250 | HEK293 3% | HaCat 0.66% | KB-3-1 3.15% | NIH3T3

COCC1OC(n2cnc3c(=O)[nH]cnc32)C(O)C1O (stereo not given)
inactive: CRL-7250 | HEK293 -3.16% | HaCat | KB-3-1 2.47% | NIH3T3 -2.27%

COc1cc(O)cc2c1C(=O)OC(C)C2 (stereo not given)
inactive: CRL-7250 4.54% | HEK293 4.69% | HaCat | KB-3-1 3.07% | NIH3T3 -0.229%

COc1cc(C(=O)OCC2=CCC3C(C(=O)O)=COC(O[C@@H]4O[C@H](CO)[C@@H](O)[C@H](O)[C@H]4O)C23)ccc1O (stereo not given in full)
inactive: CRL-7250 -2.16% | HEK293 -8.64% | HaCat | KB-3-1 | NIH3T3

C/C=C(/C)C(=O)O[C@@H]1C[C@@H](OC(=O)/C(C)=C\C)[C@@]2(C)C3C(=O)C=C(C)C2C3C1(C)C
inactive: CRL-7250 -3.44% | HEK293 -8.78% | HaCat | KB-3-1 | NIH3T3 4.88%

Cc1cc(Cn2cnc3c2CC(C(=O)O)N(C(=O)C(c2ccccc2)c2ccccc2)C3)ccc1N(C)C (stereo not given)
inactive: CRL-7250 | HEK293 -1.68% | HaCat | KB-3-1 5.82% | NIH3T3 1.33%

COc1ccc2c(c1)C=C1Cn3c-2c(C2CCCCC2)c2ccc(cc23)C(=O)NS(=O)(=O)N(C)CCOCCN(C)C1=O
inactive: CRL-7250 -49.9% | HEK293 -78% | HaCat | KB-3-1 -5.47% | NIH3T3 -17.2%

COc1ccc(S(=O)(=O)Nc2nc(-c3cccc([N+](=O)[O-])c3)cs2)cc1OC
inactive: CRL-7250 -1.12% | HEK293 2.2% | HaCat | KB-3-1 6.48% | NIH3T3

CC(C)[C@@H](C(=O)O)N1Cc2c(cc(O)c3c2O[C@]2(C3)[C@H](C)CCC3C(C)(C)[C@H](O)[C@H](O)C[C@@]32C)C1=O (stereo not given in full)
inactive: CRL-7250 2.63% | HEK293 -15% | HaCat 2.56% | KB-3-1 3.13% | NIH3T3

C=C(C(=O)O)[C@@H]1CC[C@@]2(C)CCC[C@@](C)(O)[C@@H]2C1
inactive: CRL-7250 -2.07% | HEK293 -3.93% | HaCat | KB-3-1 5.56% | NIH3T3 1.2%

CC(=O)OC[C@]12[C@H](OC(C)=O)[C@H](OC(=O)c3ccccc3)[C@@H]3[C@@H](OC(C)=O)[C@]1(OC3(C)C)[C@H](C)C[C@H](OC(=O)c1ccccc1)[C@@H]2OC(=O)c1ccccc1
inactive: CRL-7250 | HEK293 -0.732% | HaCat | KB-3-1 -5.99% | NIH3T3 -7.63%

CC(C)(O)C1CCC2(C)CCCC(C)(O)C2C1 (stereo not given)
inactive: CRL-7250 -27.4% | HEK293 2.93% | HaCat | KB-3-1 8.99% | NIH3T3

O=C(Nc1ccc(N2CCC(C(=O)N3CCOCC3)CC2)cc1)c1cnc(Oc2ccccc2)nc1
inactive: CRL-7250 -3.51% | HEK293 -17.8% | HaCat | KB-3-1 -6.22% | NIH3T3 -17.6%

CC(=O)/C=C/C1(O)C(C)=CC(=O)CC1(C)C (stereo not given)
inactive: CRL-7250 -1.97% | HEK293 -3.4% | HaCat | KB-3-1 -2.68% | NIH3T3

C/C(=C\C(=O)C(C)C1CCC2C3=C(CCC21C)C1(C)CCC(=O)C(C)(C)C1(O)CC3)C(C)(C)O (stereo not given)
inactive: CRL-7250 3.05% | HEK293 -15.6% | HaCat 1.49% | KB-3-1 -3.74% | NIH3T3

COc1ccc(NC(=O)c2ccc(-c3ccc(C(N)=O)cc3C)cc2)cc1N1CCN(C)CC1
inactive: CRL-7250 -5.67% | HEK293 -78.4% | HaCat | KB-3-1 1.64% | NIH3T3 4.28%
